Laboratory results published in PubChem BioAssay (Tox21).
Inconclusive results are not listed. Activity calls are given as the source filed them. Unless noted, calls come from the whole dose curve; as a rule, active = well fitted curve in the direction sought with a large enough effect in the repeat runs; inconclusive = weak or mixed curves; inactive = no such curve, though single readings can be large; an effect the other way counts as inactive or inconclusive.

Experiments:
[1] = qHTS assay to identify small molecule antagonists of the retinoid acid receptor (RAR) signaling pathway - cell viability counter screen (AID 1159551); note: nearly all actives have a fitted effect of over 35% in size; note: potency is the fitted concentration of half-maximal effect
Outline: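 ATP-based viability, C3RL4 cells, 6 h at 37 C with 1 uM final retinol co-added after compound; luminescence read 30 min post CellTiter-Glo, RT.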

[2] = qHTS assay to identify small molecule antagonists of the retinoic acid receptor (RAR) signaling pathway (AID 1159552; note: nearly all actives have a fitted effect of over 50% in size; note: potency is the fitted concentration of half-maximal effect)
Outline: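 Using a RARE-driven luciferase construct in C3RL4 cells, retinol at 1 uM final provided the agonist stimulus while compounds were co-applied. After 6 hours at 37 C, luminescence was recorded to flag inhibitors of retinol signaling.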

[3] = qHTS assay to identify small molecule antagonists of the estrogen related receptor (ERR) signaling pathway from Tox21 library - cell viability counter screen (AID 1224834); note: nearly all actives have a fitted effect of over 30% in size; note: potency is the fitted concentration of half-maximal effect
Outline: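 Compounds in DMSO were pinned onto ERR cells that had been incubated for 6 h, and the plates were held at 37 C for 17.5 h. CellTiter-Fluor reagent was then added and fluorescence was measured after 30 min.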

[4] = qHTS assay to identify small molecule agonists of the constitutive androstane receptor (CAR) signaling pathway - cell viability counter screen (AID 1224836); note: nearly all actives have a fitted effect of over 45% in size; note: potency is the fitted concentration of half-maximal effect
Outline: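 Multiplexed viability check: HepG2-CYP2B6-hCAR cells, 15-point compound dosing, 0.75 uM PK11195 final, 23 h at 37 C, CellTiter-Fluor fluorescence.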

[5] = qHTS assay to identify small molecule antagonists of the constitutive androstane receptor (CAR) signaling pathway - cell viability counter screen (AID 1224837); note: nearly all actives have a fitted effect of over 45% in size; note: potency is the fitted concentration of half-maximal effect
Outline: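 Cells are seeded, rested 4 hr at 37 C/5% CO2, dosed with compound (15-point series) and 50 nM CITCO, incubated a further 23 hr, and then CellTiter-Fluor reagent is added before fluorescence is read. The line is HepG2 with stable hCAR and CYP2B6-2.2kb.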

[6] = molecular target: Nuclear receptor subfamily 1 group I member 3 (Homo sapiens) (UniProt Q14994); assay: qHTS assay to identify small molecule agonists of the constitutive androstane receptor (CAR) signaling pathway (AID 1224839); note: nearly all actives have a fitted effect of over 15% in size; note: potency is the fitted concentration of half-maximal effect;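 for activation: HepG2 cells stably carrying human CAR and a CYP2B6 luciferase reporter; series mostly up to about 92 µM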
Nuclear receptor subfamily 1 group I member 3 (Homo sapiens), sequence (Q14994 whole entry, looked up): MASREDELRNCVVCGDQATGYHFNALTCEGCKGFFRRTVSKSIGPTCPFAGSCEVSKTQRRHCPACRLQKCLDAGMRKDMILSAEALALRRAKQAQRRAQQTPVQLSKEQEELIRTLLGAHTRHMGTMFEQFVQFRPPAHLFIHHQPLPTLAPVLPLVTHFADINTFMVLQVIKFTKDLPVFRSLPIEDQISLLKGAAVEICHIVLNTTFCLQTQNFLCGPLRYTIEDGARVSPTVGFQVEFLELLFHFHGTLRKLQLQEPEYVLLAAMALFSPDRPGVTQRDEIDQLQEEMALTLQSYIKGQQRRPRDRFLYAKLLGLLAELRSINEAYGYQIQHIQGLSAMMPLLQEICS
Outline: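 Using human hepatoma HepG2 cells engineered with hCAR and a CYP2B6-2.2kb reporter, 15-concentration compound series were incubated 24 h alongside PK11195 at 0.75 uM final, with luminescence quantified afterwards.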

[7] = qHTS assay to identify small molecule antagonists of the estrogen related receptor signaling pathway with the pleiotropic PPARgamma coactivator (PGC) from Tox21 10K library - cell viability counter screen (AID 1224840; active = well fitted cell-killing curve with a large enough effect in the repeat runs, not every such curve was filed as active; note: nearly all actives have a fitted effect of over 40% in size; note: potency is the fitted concentration of half-maximal effect)
Outline: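 Cell viability is measured by CellTiter-Fluor fluorescence in PGC/ERR cells that receive compounds after a 6-hour attachment period and are then incubated 17.5 hours at 37 C.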

[8] = molecular target: Thyrotropin receptor (Homo sapiens) (UniProt P16473); assay: qHTS assay to identify small molecule agonists of the thyroid stimulating hormone receptor (TSHR) signaling pathway (AID 1224843; calls by dose curve; note: nearly all actives have a fitted effect of over 45% in size; note: potency is the fitted concentration of half-maximal effect)
Thyrotropin receptor (Homo sapiens), sequence (P16473 whole entry, looked up): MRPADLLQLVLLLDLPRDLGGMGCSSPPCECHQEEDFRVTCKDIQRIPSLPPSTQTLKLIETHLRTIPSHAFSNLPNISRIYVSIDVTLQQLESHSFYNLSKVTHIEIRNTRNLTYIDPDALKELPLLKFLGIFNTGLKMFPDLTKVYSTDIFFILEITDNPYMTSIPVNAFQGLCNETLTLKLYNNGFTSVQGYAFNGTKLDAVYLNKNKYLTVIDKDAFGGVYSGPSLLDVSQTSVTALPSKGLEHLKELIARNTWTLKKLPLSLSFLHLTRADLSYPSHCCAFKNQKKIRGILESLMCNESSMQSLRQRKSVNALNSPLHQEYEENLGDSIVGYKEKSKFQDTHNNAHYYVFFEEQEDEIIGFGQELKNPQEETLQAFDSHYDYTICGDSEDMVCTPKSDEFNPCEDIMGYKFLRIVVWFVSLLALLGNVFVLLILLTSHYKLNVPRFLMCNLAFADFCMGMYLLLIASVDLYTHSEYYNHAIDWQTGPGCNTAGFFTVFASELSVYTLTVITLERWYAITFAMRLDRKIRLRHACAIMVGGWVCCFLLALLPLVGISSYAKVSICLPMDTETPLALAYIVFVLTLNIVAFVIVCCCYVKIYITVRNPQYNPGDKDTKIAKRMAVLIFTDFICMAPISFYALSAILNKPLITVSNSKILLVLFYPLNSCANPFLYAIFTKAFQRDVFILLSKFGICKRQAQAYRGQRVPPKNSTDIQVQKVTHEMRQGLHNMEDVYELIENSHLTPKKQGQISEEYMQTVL
Outline: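 Compounds are titrated over 15 concentrations, in triplicate, onto TSHR-HEK293 cells seeded at 800/well. Plates sit 30 min at room temperature before cAMP-d2 and anti-cAMP cryptate are added; signal is read after a further hour.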

[9] = qHTS assay to identify small molecule agonists of the retinoic acid receptor (RAR) signaling pathway (AID 1159553)
Outline: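 Quantitative high-throughput format: the Tox21 10K library was tested on C3RL4 RARE-luciferase cells for 6 hr at 37 C and 5% CO2, with luminescence measured after a 30 min room-temperature reagent step.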

[10] = qHTS assay to identify small molecule antagonists of the estrogen related receptor (ERR) signaling pathway - cell viability counter screen (AID 1224818);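 note: series mostly up to about 46 µM; viability measured after 17.5 h of compound exposure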
Outline: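 Quantitative high-throughput viability counter screen in ERR cells. Compounds (DMSO) incubated 17.5 h at 37 C; read-out was CellTiter-Fluor fluorescence.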

[11] = qHTS assay to identify small molecule antagonists of the estrogen related receptor (ERR) signaling pathway (AID 1224819; note: series mostly up to about 46 µM; nearly all actives have a fitted effect of over 50% in size)
Outline: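 ERR reporter cell line (NTP) plated at 2,000 cells/well, settled 6 h at 37C/5% CO2, then exposed to LOPAC compounds for 18 h at 37C. One-Glo luciferase luminescence read after 30 min at room temperature.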

[12] = qHTS assay to identify small molecule agonists of the estrogen related receptor (ERR) signaling pathway (AID 1224820)
Outline: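 After 6 h plating (2,000 cells/well) and 18 h compound treatment at 37 C, ERR cells were lysed with One-Glo and luminescence read after 30 min at room temperature.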

[13] = system: estrogen-related receptor alpha (ERRalpha) with PGC-1alpha coactivator, human; assay: qHTS assay to identify small molecule antagonists of the estrogen related receptor signaling pathway with the pleiotropic PPARgamma coactivator (PGC) (AID 1224821; calls by dose curve;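 note: series mostly up to about 46 µM; lower luminescence signal means antagonism of PGC/ERR signalling; nearly all actives have a fitted effect of over 50% in size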)
Outline: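 Luminescence from One-Glo luciferase reagent (30 min, room temperature) measured after 18 h compound treatment at 37 °C. Cells carry the PGC/ERR reporter and were seeded 6 h prior to dosing.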

[14] = qHTS assay to identify small molecule antagonists of the estrogen related receptor signaling pathway with the pleiotropic PPARgamma coactivator (PGC) cell viability counter screen (AID 1224822; note: series mostly up to about 46 µM)
Outline: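 Cytotoxicity in the PGC/ERR cell line is assessed with CellTiter-Fluor, read as fluorescence intensity 30 min after reagent addition, following 17.5 h compound treatment at 37 C.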

[15] = qHTS assay to identify small molecule agonists of the estrogen related receptor signaling pathway with the pleiotropic PPARgamma coactivator (PGC) (AID 1224823)
Outline: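 Luminescence from One-Glo reagent (30 min, room temperature) was read after 18 h compound treatment at 37 C of PGC/ERR cells plated 6 h beforehand; compounds delivered in DMSO by pin tool.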

[16] = molecular target: Luciferin 4-monooxygenase (Photinus pyralis) (UniProt P08659); assay: qHTS assay to identify small molecule inhibitors of firefly luciferase (AID 1224835); note: nearly all actives have a fitted effect of over 25% in size; note: potency is the fitted concentration of half-maximal effect
Luciferin 4-monooxygenase (Photinus pyralis), sequence (P08659 whole entry, looked up): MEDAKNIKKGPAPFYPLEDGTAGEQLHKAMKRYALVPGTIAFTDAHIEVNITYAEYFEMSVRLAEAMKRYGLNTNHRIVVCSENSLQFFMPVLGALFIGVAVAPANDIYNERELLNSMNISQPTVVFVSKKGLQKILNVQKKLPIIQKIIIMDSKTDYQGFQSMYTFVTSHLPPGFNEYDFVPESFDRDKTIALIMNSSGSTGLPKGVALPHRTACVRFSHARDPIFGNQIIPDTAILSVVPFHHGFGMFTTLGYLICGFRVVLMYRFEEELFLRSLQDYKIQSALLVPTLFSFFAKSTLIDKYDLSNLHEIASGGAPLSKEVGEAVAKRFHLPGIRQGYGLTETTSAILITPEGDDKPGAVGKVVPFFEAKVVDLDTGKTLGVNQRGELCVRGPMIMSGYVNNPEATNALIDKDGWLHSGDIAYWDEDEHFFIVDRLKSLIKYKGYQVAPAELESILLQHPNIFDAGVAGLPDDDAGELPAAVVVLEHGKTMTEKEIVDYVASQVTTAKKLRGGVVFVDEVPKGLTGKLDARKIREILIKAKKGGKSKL
Outline: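 Quantitative HTS format; KM concentrations of both substrates. Purified P. pyralis FLuc activity quantified from luminescence images.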

[17] = qHTS assay to identify small molecule antagonists of the estrogen related receptor signaling pathway with the pleiotropic PPARgamma coactivator (PGC) from Tox21 10K library (AID 1224841; call rule not given here; note: actives are mostly falling curves and most rising ones were filed inactive; nearly all actives have a fitted effect of over 50% in size; note: potency is the fitted concentration of half-maximal effect)
Outline: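 Cells stably carrying the PGC/ERR reporter, seeded at 2,000 per well, received pin-transferred compounds 6 h post-plating. Exposure lasted 18 h at 37 C. Signal: One-Glo luminescence.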

[18] = qHTS assay to identify small molecule agonists of the estrogen related receptor signaling pathway with the pleiotropic PPARgamma coactivator (PGC) from Tox21 10K library (AID 1224842); note: nearly all actives have a fitted effect of over 15% in size
Outline: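 PGC/ERR reporter cells (NTP line) were seeded 2,000 per well, rested 6 h at 37 C/5% CO2, then pin-dosed with compounds in DMSO for 18 h at 37 C; luciferase read by One-Glo luminescence after 30 min at room temperature.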

[19] = qHTS assay to identify small molecule agonists of the hypoxia (HIF-1) signaling pathway - cell viability counter screen (AID 1224844; calls by dose curve; note: nearly all actives have a fitted effect of over 50% in size; note: potency is the fitted concentration of half-maximal effect)
Outline: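 Viability counter screen: HRE-bla ME-180 cells plated 5 hrs before compound addition, treated 17 hrs at 37C and 5% CO2, then CellTiter-Glo added after the FRET reporter read; luminescence after 30 min.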

[20] = molecular target: Nuclear receptor subfamily 1 group I member 3 (Homo sapiens) (UniProt Q14994); assay: qHTS assay to identify small molecule antagonists of the constitutive androstane receptor (CAR) signaling pathway (AID 1224838);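 note: HepG2 cells stably expressing hCAR with CYP2B6 luciferase reporter stimulated by CITCO; nearly all actives have a fitted effect of over 40% in size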; note: potency is the fitted concentration of half-maximal effect
Outline: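 Luminescence from a CYP2B6-2.2kb promoter reporter in hCAR-expressing HepG2 cells reflects CAR signaling. Cells received compounds at 15 concentrations and 50 nM CITCO (final), then incubated 24 h at 37 C/5% CO2.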
% is set by controls: 0 for no effect and ±100 for the full control effect.

c1ccc(OCC2CO2)cc1 (stereo not drawn)
inactive: Potency [1] | Potency [2] | Potency [3] | Potency [4] | Potency [5] | Potency [6] | Potency [7] | Potency [8]

O=[N+]([O-])c1cc([N+](=O)[O-])c2ccccc2c1
active: Potency [6] 24.3 µM
inactive: Potency [1] | Potency [9] | outcome [10] | Potency [11] | outcome [12] | Potency [13] | Potency [14] | outcome [15] | Potency [3] | Potency [16] | Potency [4] | Potency [7] | Potency [8]

CC(C)C1CCC(Cc2ccc(Cl)cc2)C1(O)Cn1cncn1 (stereo not drawn)
active: Potency [1] 60.5 µM | Potency [2] 42.8 µM | Potency [3] 53.9 µM | Potency [17] 15.2 µM | Potency [8] 48.1 µM | Potency [19] 54.4 µM
inactive: Potency [16] | Potency [6] | Potency [18]

Cc1ccc(C(=O)Cl)cc1
inactive: Potency [1] | Potency [2] | Potency [3] | Potency [4] | Potency [5] | Potency [6] | Potency [7] | Potency [17] | Potency [8] | Potency [19]

COc1ccc(OC)c(C=O)c1
inactive: Potency [1] | Potency [2] | Potency [3] | Potency [16] | Potency [4] | Potency [5] | Potency [7] | Potency [19]

Oc1ccc(C2(c3ccc(O)cc3)CCCCC2)cc1
inactive: Potency [1] | Potency [16]
active: Potency [2] 41 µM | Potency [3] 57.9 µM | Potency [19] 52.1 µM

CC[C@H]1C[C@@H]2C[C@H]3c4[nH]c5ccc(OC)cc5c4CCN(C2)[C@@H]13
inactive: Potency [1] | Potency [2] | Potency [16] | Potency [4] | Potency [6] | Potency [18]
active: Potency [17] 53.5 µM

[Cl][Sn]([c]1ccccc1)([c]1ccccc1)[c]1ccccc1
inactive: activation [6] -23.6% [at 19 µM] | activation [18] -35.3% [at 19 µM]
active: Potency [1] 4.61 µM | Potency [2] 0.092 µM | Potency [3] 1.16 µM | Potency [16] 6.01 µM | Potency [4] 3.66 µM | Potency [20] 0.206 µM | Potency [7] 0.82 µM | Potency [17] 0.82 µM

N#CCCO
inactive: Potency [1] | Potency [2] | Potency [3] | Potency [16] | Potency [4] | Potency [19]

CCC[CH2][Sn]([CH2]CCC)([CH2]CCC)[O]C(=O)c1ccccc1
active: Potency [1] 4.86 µM | Potency [2] 0.686 µM | Potency [3] 2.17 µM | Potency [16] 35.6 µM | Potency [4] 0.77 µM | Potency [5] 1.22 µM | Potency [7] 1.22 µM | Potency [19] 0.549 µM
inactive: Potency [8]

Nc1c(Oc2ccccc2)cc(O)c2c1C(=O)c1ccccc1C2=O
inactive: Potency [1] | Potency [2] | Potency [4] | Potency [5] | Potency [20] | Potency [19]
active: Potency [16] 3.09 µM | Potency [6] 6.68 µM

N#CCc1ccc(Cl)cc1
inactive: Potency [1] | Potency [2] | Potency [3] | Potency [16] | Potency [4] | Potency [17] | Potency [18] | Potency [19]

O=[N+]([O-])c1cc(Cl)ccc1Cl
inactive: Potency [1] | Potency [2] | Potency [3] | Potency [16] | Potency [4] | Potency [6] | Potency [8] | Potency [19]

O=C(CCl)C(Cl)Cl
inactive: Potency [1] | Potency [16] | Potency [6] | Potency [18]
active: Potency [2] 15.5 µM | Potency [3] 27.6 µM | Potency [4] 21.9 µM | Potency [20] 13.8 µM | Potency [7] 24.6 µM | Potency [17] 61.7 µM

CCOP(=S)(OCC)SCS(=O)(=O)C(C)(C)C
inactive: Potency [1] | Potency [2] | Potency [3] | Potency [16] | Potency [4] | Potency [20] | Potency [7] | Potency [8] | Potency [19]

COc1ccc([N+](=O)[O-])cc1O
inactive: Potency [1] | Potency [2] | Potency [3] | Potency [16] | Potency [4] | Potency [8]

CNC(C)Cc1ccc2c(c1)OCO2 (stereo not drawn)
inactive: Potency [1] | Potency [2] | Potency [3] | Potency [16] | Potency [4] | Potency [20] | Potency [6] | Potency [7] | Potency [8]

Nc1ccc([N+](=O)[O-])cc1Cl
inactive: Potency [1] | Potency [2] | Potency [5] | Potency [20] | Potency [7] | Potency [8] | Potency [19]

CCOC(=O)CC(=O)CCl
inactive: Potency [1] | Potency [9] | Potency [3] | Potency [16] | Potency [4] | Potency [5] | Potency [20] | Potency [6] | Potency [7]

CC(C)Oc1cccc(NC(=O)c2ccccc2C(F)(F)F)c1
active: Potency [6] 61.1 µM
inactive: Potency [1] | Potency [9] | outcome [10] | outcome [12] | Potency [14] | outcome [15] | Potency [16] | Potency [4] | Potency [5] | Potency [20] | Potency [7] | Potency [18]
